Test [1] in a line: qHTS assay to identify small molecule antagonists of the androgen receptor (AR) signaling pathway using the MDA cell line in the presence of 0.5 nM R1881 - cell viability counter screen (AID 1259242). Also: nearly all actives have a fitted effect of over 45% in size. In a few lines: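 qHTS format. MDA-kb2 (MMTV-luc, AR/GR responsive) + cpd + 0.5 nM R1881 final, 16 hr 37C/0% CO2 → CellTiter-Fluor 30 min → fluorescence intensity.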
(In general: Quantitative high-throughput screening tests each substance at several concentrations.)

Test [2] concerns the target Estrogen receptor (Homo sapiens) (UniProt P03372). The test is described as follows: qHTS assay to identify small molecule antagonists of the estrogen receptor alpha (ER-alpha) signaling pathway using the BG1 cell line in the presence of 0.1 nM 17-beta-estradiol (AID 1259244). Also: nearly all actives have a fitted effect of over 50% in size. In short, it runs like this:
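Reporter is a stably transfected luciferase under four estrogen responsive elements in VM7Luc4E2 cells expressing native full-length ER-alpha; inhibition of 0.1 nM (final) 17beta-estradiol-driven signal over 22 h is read by luminescence.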

The nature of test [3]: qHTS assay to identify small molecule phospholipidosis (PLD) inducers (AID 1259344; active = well fitted curve in the direction sought with a large enough effect; an effect the other way counts as inactive or inconclusive). In short, it runs like this:
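After 4 h attachment on collagen I, HepG2 cells were dosed with compound alongside LipidTOX Red, kept 24 h at 37 C, fixed, and imaged for lamellar phospholipid pits.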

A short description of test [4]: qHTS assay to identify small molecule HDAC inhibitors (AID 1259364).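 Also: wild-type HCT-116 cells with endogenous class I/II HDAC activity; top concentration of the series differs between compounds; nearly all actives have a fitted effect of over 45% in size.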 In short, it runs like this: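 Quantitative high-throughput format: overnight-seeded HCT-116 cells got compounds for 2 hr at 37C; HDAC-Glo I/II reagent added, 30 min RT, luminescence measured.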
Test [5] is described as follows: qHTS assay to identify small molecule HDAC inhibitors - cell viability counter screen (AID 1259365). Also: series mostly up to about 92 µM; nearly all actives have a fitted effect of over 50% in size. In a few lines:
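Cytotoxicity was gauged in wild-type HCT-116 cells after a brief 2hr treatment with DMSO-dissolved compounds at 37C and 5% CO2, using CellTiter-Glo luminescence developed for 30min at room temperature.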

A short description of test [6]: qHTS assay to identify small molecule agonists of the sonic hedgehog signaling (Shh) pathway - cell viability counter screen (AID 1259366). Also: nearly all actives have a fitted effect of over 50% in size. In short, it runs like this:
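Stable Gli1-Luc NIH/3T3 clone, 2,000 cells/well. Compound exposure 24hr at 37C. Read-out: CellTiter-Fluor fluorescence.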

Test [7] is described as follows: qHTS assay to identify small molecule antagonists of the sonic hedgehog signaling (Shh) pathway - cell viability counter screen (AID 1259367). Also: nearly all actives have a fitted effect of over 55% in size. In a few lines: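 Conditioned medium drove Shh signaling in 3T3 Gli1-Luc cells exposed to compounds at 37C and 5% CO2. Viability was determined from CellTiter-Fluor fluorescence, with reagent incubated 1 hr after 23 hr of treatment.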

The nature of test [8]: qHTS assay to identify small molecule agonists of the sonic hedgehog signaling (Shh) pathway (AID 1259368; calls by dose curve;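 also: NIH/3T3-derived 3T3Gli1-Luc cells carrying a stable Gli1-driven firefly luciferase reporter; series mostly up to about 92 µM; nearly all actives have a fitted effect of over 15% in size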). In short, it runs like this: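 Quantitative high-throughput format using a Gli1-driven firefly luciferase reporter line derived from NIH/3T3 cells. After a 24 hr compound treatment at 37 C and 5% CO2, luminescence reported Gli1 response element activity.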
Test [9] in a line: qHTS assay to identify small molecule antagonists of the sonic hedgehog signaling (Shh) pathway (AID 1259369; calls by dose curve; also: nearly all actives have a fitted effect of over 45% in size). In short, it runs like this:
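Stable Gli1-Luc reporter NIH/3T3 clone; quantitative HTS in stimulated mode with conditioned medium. Luminescence measured after 24hr compound treatment at 37 C.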

Test [10] addresses Estrogen receptor beta (Homo sapiens) (UniProt Q92731). Briefly: qHTS assay to identify small molecule agonists of the estrogen receptor beta (ER-beta) signaling pathway (AID 1259377; active = well fitted activation curve with a large enough effect in the signal ratio in the repeat runs, not every such curve was filed as active; the % refers to the signal ratio). In short, it runs like this: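 Measured by fluorescence intensity from a B/G FRET beta-lactamase substrate (2 h, room temperature) in ER-beta-UAS-bla HEK293T cells treated with DMSO-dissolved compounds for 16 hr at 37C and 5% CO2.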

The target is the same in test [11]. The test is described as follows: qHTS assay to identify small molecule antagonists of the estrogen receptor beta (ER-beta) signaling pathway (AID 1259378; active = well fitted inhibition curve with a large enough effect in the signal ratio in the repeat runs, not every such curve was filed as active; the % refers to the signal ratio). In short, it runs like this: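 ER-beta-UAS-bla HEK293T (GripTite) cells in 2% charcoal-stripped FBS medium were preincubated 6 hr at 37C, dosed with compound, then stimulated with 1 nM E2 (final) for 16 hr; beta-lactamase reporter read by B/G FRET fluorescence after 2 hr substrate loading.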

Test [12] in a line: qHTS assay to identify small molecule agonists of the androgen receptor (AR) signaling pathway in the presence of an antagonist - cell viability counter screen (AID 1259379).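 Also: MDA-kb2 human breast cancer cells carrying an MMTV luciferase reporter; series mostly up to about 92 µM; nearly all actives have a fitted effect of over 25% in size.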 In a few lines:
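Nilutamide-containing (3.0uM final) MDA-kb2 cultures, 3,000 cells/well, were treated with compounds across 15 concentrations. After 16 hr at 37C with no CO2, cell viability was determined by CellTiter-Fluor fluorescence in the luciferase assay wells.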

Test [13] can be described thus: qHTS assay to identify small molecule agonists of the estrogen receptor beta (ER-beta) signaling pathway - cell viability counter screen (AID 1259380). Also: nearly all actives have a fitted effect of over 30% in size. Also: potency is read from the fitted curve at half-maximal effect. In a few lines: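 Steps: plate ER-beta-UAS-bla HEK293T cells, rest 6 hr; add compounds in DMSO; incubate 16 hr at 37C, 5% CO2; add FRET substrate 2 hr; add CellTiter-Glo, wait 30 min at room temperature; read luminescence.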

The nature of test [14]: qHTS assay to identify small molecule antagonists of the estrogen receptor beta (ER-beta) signaling pathway - cell viability counter screen (AID 1259382). Also: series mostly up to about 92 µM; nearly all actives have a fitted effect of over 55% in size. In short, it runs like this: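 Viability is scored by CellTiter-Glo luminescence (30 min, room temperature) in ER-beta-UAS-bla HEK293T wells already read for reporter fluorescence. Compound exposure lasts 16 hr at 37C alongside 1nM 17-beta-estradiol in charcoal-stripped serum medium.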

Test [15] concerns the target Estrogen receptor (Homo sapiens) (UniProt P03372). The test is described as follows: qHTS assay to identify small molecule agonists of the estrogen receptor alpha (ER-alpha) signaling pathway in the presence of an antagonist (AID 1259383; calls by dose curve; also: top concentration of the series differs between compounds; nearly all actives have a fitted effect of over 15% in size). In a few lines: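 Readout was ERE-driven luciferase luminescence in VM7Luc4E2 cells, which express full-length ER-alpha endogenously. Compounds were tested at 15 concentrations for 22hr alongside 10.0nM ICI-182,780 (final concentration).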

Test [16] in a line: qHTS assay to identify small molecule agonists or antagonists of the thyroid stimulating hormone receptor (TSHR) signaling pathway - wild type cell line counter screen (AID 1259384; calls by dose curve; also: potency is read from the fitted curve at half-maximal effect). In a few lines:
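Wild-type HEK293 cells were plated 18 h at 37 C/5% CO2, pin-dosed with compound plus Ro20-1724 medium, held 30 min at room temperature, then given cAMP-d2 and anti-cAMP-cryptate; fluorescence was read after 1 h. Fifteen concentrations, triplicate.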

Test [17] has as its target Thyrotropin receptor (Homo sapiens) (UniProt P16473). The test is described as follows: qHTS assay to identify small molecule antagonists of the thyroid stimulating hormone receptor (TSHR) signaling pathway (AID 1259385; calls by dose curve; also: nearly all actives have a fitted effect of over 20% in size; also: potency is read from the fitted curve at half-maximal effect). In short, it runs like this: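 TSHR-HEK293 cells were plated and held 18 h at 37C/5% CO2, then given compound plus Ro20-1724 and stimulated with TSH at 1.5 ng/mL final. After 30 min at room temperature, cAMP was detected with cAMP-d2/anti-cAMP-cryptate (1 h) by fluorescence.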

A short description of test [18]: qHTS assay to identify small molecule agonists of the estrogen receptor alpha (ER-alpha) signaling pathway in the presence of an antagonist - cell viability counter screen (AID 1259386).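 Also: series mostly up to about 92 µM; cells exposed to compounds for 22 h at 37 °C before the viability read; nearly all actives have a fitted effect of over 30% in size.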 In a few lines:
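In this counter screen, compound effects on VM7Luc4E2 viability were tested in the presence of the antagonist ICI-182,780 at 10.0nM final. Compounds were dosed at 15 concentrations, exposure lasted 22hr, and the CellTiter-Fluor signal was read.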

A number with no mark means an inactive call. Inconclusive results are not listed. Calls of active or inactive are those of the source. Unless noted, calls follow the shape of the dose curve; as a rule, active = well fitted curve in the direction sought with a large enough effect in the repeat runs; inconclusive = weak or mixed curves; inactive = no such curve, though single readings can be large; an effect the other way counts as inactive or inconclusive.
% is scaled to controls: 0 for no effect and ±100 for the full control effect.

Chain of Estrogen receptor beta (Homo sapiens) (Q92731 whole entry, looked up): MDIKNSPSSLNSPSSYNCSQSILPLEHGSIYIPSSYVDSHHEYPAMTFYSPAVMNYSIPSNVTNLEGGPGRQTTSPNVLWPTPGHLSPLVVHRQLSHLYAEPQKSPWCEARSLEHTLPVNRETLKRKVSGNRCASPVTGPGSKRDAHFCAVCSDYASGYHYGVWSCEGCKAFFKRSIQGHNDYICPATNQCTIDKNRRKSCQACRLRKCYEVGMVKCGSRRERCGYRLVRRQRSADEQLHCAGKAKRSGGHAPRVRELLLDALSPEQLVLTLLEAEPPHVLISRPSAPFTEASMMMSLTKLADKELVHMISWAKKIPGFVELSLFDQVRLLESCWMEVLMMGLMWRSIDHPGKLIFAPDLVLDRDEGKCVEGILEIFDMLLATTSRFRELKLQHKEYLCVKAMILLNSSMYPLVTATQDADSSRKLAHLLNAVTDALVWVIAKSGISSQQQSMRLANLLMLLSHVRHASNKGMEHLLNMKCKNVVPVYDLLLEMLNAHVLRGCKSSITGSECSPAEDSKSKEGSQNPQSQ
Chain of Estrogen receptor (Homo sapiens) (P03372 whole entry, looked up): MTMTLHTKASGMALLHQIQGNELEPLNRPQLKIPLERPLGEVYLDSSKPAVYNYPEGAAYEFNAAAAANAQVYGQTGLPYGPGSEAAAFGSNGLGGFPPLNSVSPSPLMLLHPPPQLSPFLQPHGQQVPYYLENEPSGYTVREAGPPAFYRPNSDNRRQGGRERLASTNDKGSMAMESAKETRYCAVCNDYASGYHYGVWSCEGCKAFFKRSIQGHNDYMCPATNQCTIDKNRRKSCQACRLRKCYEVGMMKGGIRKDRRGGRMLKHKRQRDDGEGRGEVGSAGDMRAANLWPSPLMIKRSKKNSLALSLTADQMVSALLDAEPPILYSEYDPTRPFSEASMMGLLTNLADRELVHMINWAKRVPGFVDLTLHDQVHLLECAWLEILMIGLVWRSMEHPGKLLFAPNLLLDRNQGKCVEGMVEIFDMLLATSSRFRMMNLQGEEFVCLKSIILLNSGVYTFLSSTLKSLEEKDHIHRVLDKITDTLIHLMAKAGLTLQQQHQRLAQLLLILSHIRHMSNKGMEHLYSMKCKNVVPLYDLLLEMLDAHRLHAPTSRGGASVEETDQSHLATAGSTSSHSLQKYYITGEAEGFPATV
Chain of Thyrotropin receptor (Homo sapiens) (P16473 whole entry, looked up): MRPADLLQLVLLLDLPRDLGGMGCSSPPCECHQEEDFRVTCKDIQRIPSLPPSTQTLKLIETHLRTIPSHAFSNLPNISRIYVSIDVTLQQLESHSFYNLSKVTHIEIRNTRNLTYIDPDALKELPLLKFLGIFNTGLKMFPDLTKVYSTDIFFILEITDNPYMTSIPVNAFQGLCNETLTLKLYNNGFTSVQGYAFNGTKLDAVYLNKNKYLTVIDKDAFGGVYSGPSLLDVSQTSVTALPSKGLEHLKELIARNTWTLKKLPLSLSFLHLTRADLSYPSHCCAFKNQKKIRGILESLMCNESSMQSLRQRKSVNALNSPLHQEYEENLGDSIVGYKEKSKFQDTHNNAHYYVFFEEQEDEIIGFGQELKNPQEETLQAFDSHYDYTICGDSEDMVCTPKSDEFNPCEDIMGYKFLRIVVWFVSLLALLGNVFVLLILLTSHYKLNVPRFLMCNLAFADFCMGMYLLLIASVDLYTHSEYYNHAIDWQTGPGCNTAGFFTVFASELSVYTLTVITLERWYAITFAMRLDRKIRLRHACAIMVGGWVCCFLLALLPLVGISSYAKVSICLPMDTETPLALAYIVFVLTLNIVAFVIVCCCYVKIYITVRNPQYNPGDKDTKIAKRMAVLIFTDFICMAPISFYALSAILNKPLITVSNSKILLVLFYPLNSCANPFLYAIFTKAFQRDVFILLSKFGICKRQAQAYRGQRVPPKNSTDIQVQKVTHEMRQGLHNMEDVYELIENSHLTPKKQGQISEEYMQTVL

Turning to `O=C1OC(c2ccc(O)c(S(=O)(=O)O)c2)(c2ccc(O)c(S(=O)(=O)O)c2)c2c(Br)c(Br)c(Br)c(Br)c21`, the outcome in test [1], in test [3], in [5], in test [8] and in test [10] was inactive. Further, the Potency result in test [2], in test [4], in test [6], in [7], in test [9] and in [11] was “inactive” each time. Besides, the Potency entry in test [12], in [13], in test [14], in test [15], in test [16] and in [17] was “inactive” each time. The Potency entry in [18] is “inactive”.
As for `CCOP(=S)(OCC)Oc1cc(-c2ccccc2)on1`, the result in test [1], in test [5], in test [8] and in test [10] was inactive. For the same compound, the Potency result in [2], in test [4], in [6], in [7], in test [9] and in [11] was “inactive” throughout. The Potency entry in test [12], in [13], in test [14], in test [15], in test [16] and in test [18] was “inactive” each time.
For `CNCC(=O)c1ccc(O)c(O)c1`, the outcome in [1], in test [5], in [8] and in [10] was inactive. The Potency entry in [2], in [6], in [7], in test [9], in test [11] and in test [12] was “inactive” in each case. In addition, the Potency entry in test [13], in test [14], in test [15], in [17] and in [18] was “inactive” throughout. In addition, the PLD induction in test [3] was -2.28% [at 7.66 µM]. For the same compound, in test [16], the Potency is 4.22 µM (active).
Take `CC1CN1P(=O)(N1CC1C)N1CC1C` (stereo not drawn): the outcome in test [1], in [5], in test [8] and in [10] was inactive. The Potency result in [2], in test [4], in test [6], in test [7], in [9] and in test [11] was “inactive” in each case. In addition, the Potency entry in test [12], in test [13], in test [14], in [15] and in test [18] was “inactive” each time.
In the case of `CC(CCc1ccccc1)NC(C)C(O)c1ccc(O)cc1` (stereo not drawn), the outcome in test [1], in test [3], in [5] and in [8] was inactive. Besides, the Potency entry in [2], in [4], in [6], in [7], in test [9] and in [12] was “inactive” throughout. For the same compound, the Potency entry in test [14], in test [15], in test [16], in test [17] and in [18] was “inactive” throughout.
As to `NC(=O)c1cc([N+](=O)[O-])cc([N+](=O)[O-])c1`, the outcome in [1], in [3], in test [5] and in [8] was inactive. The Potency result in test [2], in [4], in [6], in test [7], in [9] and in test [11] was “inactive” throughout. Further, the Potency result in [12], in [13], in [14], in test [15], in test [16] and in test [17] was “inactive” each time. Besides, in test [18], the Potency entry is “inactive”.
Turning to `CCOP(=S)(OCC)SCSc1ccc(Cl)cc1`, the outcome in [1], in [5], in [8] and in [10] was inactive. Moreover, the Potency entry in [2], in [4], in test [6], in test [9], in test [11] and in [12] was “inactive” in each case. For the same compound, the Potency entry in test [13], in [14], in [15], in test [16] and in test [18] was “inactive” each time. In addition, the PLD induction in [3] was -3.38% [at 7.66 µM]. Further, the Potency in [17] was 30.6 µM (active).
Regarding `ClC(Br)Br`, the outcome in test [1], in test [5], in [8] and in [10] was inactive. Also, the Potency entry in [2], in test [4], in test [6], in [7], in [9] and in test [11] was “inactive” in each case. The Potency result in test [12], in test [13], in test [14], in test [15], in [16] and in [17] was “inactive” throughout. Also, the Potency entry in test [18] is “inactive”.
For `CCOC(=O)/C=C(C)/C=C/C[C@@H](C)CCCC(C)C`, the outcome in test [1], in [3], in [5], in [8] and in [10] was inactive. The Potency result in [2], in [6], in [7], in [12] and in [15] was “inactive” each time. Further, in [13], the Potency was 43.3 µM (active).
